Bioassay records as filed in PubChem BioAssay.
HepG2 tox = kills HepG2 cells in TGF-b inhibitor counter-screen. HepG2 CAGA-GFP viability, ATP luminescence, 18 h. Potency, µM (top dose mostly 46.1 µM), for inactives: at the highest dose activity change, negative = cytotoxicity, hits mostly cytotoxic. 410,000 compounds, 0.76% hits
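HepG2 CAGA-GFP cells (1000/well, DMEM with 1% FBS) received compound, then TGF-beta at 500 pg/mL final, and were incubated 18 hours at 37 degrees C. Viability was read by CellTiter-Glo luminescence. Media-only wells were set as complete cell-killing and DMSO as no toxicity.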
TGFb inhibitor = blocks TGF-b signaling. HepG2 CAGA-GFP TGF-b/SMAD3 reporter, GFP fluorescence, 18 h; TGF-beta stimulated, 500 pg/mL final. 410,000 compounds, 1.2% hits. Potency, µM (titrated, usually from 46.1 µM), without a hit: at the highest dose activity, negative = inhibition, hits mostly inhibitors; also: % is scaled to controls: 0 for no effect and ±100 for the full control effect; nearly all actives have a fitted effect of over 65% in size
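HEPG2 CAGA-GFP, 1000 cells/well; 2 h settle, 37 C; cpd via pin tool; TGF-b 500 pg/mL final; 18 h, 37 C; GFP imaging ex488/em500-530; %Activity normalised to -TGF-b and +DMSO controls; CRC fit, curve class.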
HT1080NT lethal = kills 2HG-producing HT-1080-NT fibrosarcoma cells. 360,000 compounds, 1.6% hits. HT-1080-NT fibrosarcoma viability, CellTiter-Glo ATP luminescence, 48 h. Potency, µM (highest dose often 46.1 µM), without a hit: at the highest dose activity, negative = less viability, most hits filed as cytotoxic;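 also: NT is the 2HG producing partner of a matched IDH1 knockdown line; 0% = DMSO-treated cells and -100% = media-only wells without cells; nearly all actives have a fitted effect of over 55% in size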
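Toxicity toward the 2HG-producing NT line was scored as %Activity, normalised to DMSO and no-cell wells, from CellTiter-Glo luminescence after 48 hours' treatment.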
DT40 TDP1 no CPT = qHTS for Inhibitors of human tyrosyl-DNA phosphodiesterase 1 (TDP1): qHTS in cells in absence of CPT. 420,000 compounds, 15% hits. DT40 Tdp1-/- hTDP1 cells, no CPT, ATP luminescence, 48 h. Potency, µM (series often up to 46.2 µM), for the others: at the highest dose activity change, negative = growth inhibition, actives largely listed as inhibitors. AID 686978, 2013; also: % is scaled to controls: 0 for no effect and ±100 for the full control effect; nearly all actives have a fitted effect of over 55% in size
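Growth kinetics read by CellTiter-Glo luminescence after ≥48 hr at 37 °C. Cells: DT40 Tdp1-/- stably carrying human TDP1, 400 per well, compound exposure in the absence of CPT (DMSO vehicle).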
HT1080 IDH1KD tx = kills HT-1080 cells with IDH1 knockdown | AID 686971 | Potency, µM (highest dose often 46.1 µM), for inactives: top-dose activity, negative = toxicity, usual class: cytotoxic | 360,000 compounds, 2% hits | HT-1080 IDH1 knockdown viability, ATP luminescence, 48 h;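 also: 0% = DMSO wells and -100% = cell-free medium wells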
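IDH1KD HT-1080 cells, 750/well, RPMI + 5% FBS; compound pinned after 2 h settling; 48 h, 37 °C; CellTiter-Glo luminescence; % activity normalised to DMSO and no-cell wells; curves fitted, classed by r2 and efficacy.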
DT40 TDP1 CPT = DT40-hTDP1 cell growth loss with CPT; chicken DT40 Tdp1-/-;hTDP1 cells + 20 nM CPT, ATP luminescence, 48 h; AID 686979; Potency, µM (doses to about 46.2 µM), for the others: at the highest dose activity change, negative = growth inhibition, most hits filed as inhibitors; 420,000 compounds, 12% hits; also: % is scaled to controls: 0 for no effect and ±100 for the full control effect; nearly all actives have a fitted effect of over 55% in size
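Cell growth measured by CellTiter-Glo luminescence after a minimum 48 h, 37 C compound exposure with 20 nM CPT in Tdp1-knockout DT40 cells stably expressing hTDP1, seeded 400/well; qHTS titration format.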
Starred values were filed as active, the others as inactive; ? = inconclusive; · = no result given; [ ] = dose if it differs, or a comment. The list is not random: actives were taken first. Their share in the collection is about 17%. Calls follow the shape of the dose curve; as a rule, active = well fitted curve in the direction sought with a large enough effect; inconclusive = small, poorly fitted or top-dose-only effect, or another doubt; inactive = no such curve, though single readings can be large; an effect the other way counts as inactive or inconclusive. Potency is read from the fitted curve at half-maximal effect.

SMILES	HepG2 tox	TGFb inhibitor	HT1080NT lethal	DT40 TDP1 no CPT	HT1080 IDH1KD tx	DT40 TDP1 CPT
COc1cccc(NC(=O)N(C)C[C@H]2Oc3cc(C#Cc4ccncc4)ccc3S(=O)(=O)N([C@H](C)CO)C[C@H]2C)c1	-29%	-23%	-4%	23µM*	-18%	16µM*
O=C(NCc1ccccn1)c1cccc(NS(=O)(=O)c2cccc(F)c2)c1	-14%	19%	2%	1.5µM*	2%	1.6µM*
Cc1onc(-c2ccccc2)c1C(=O)NNC(=S)NC(=O)/C=C/c1ccccc1	-12%	?	-13%	18µM*	?	21µM*
COC(=O)c1nc(N2CCN(S(=O)(=O)c3ccc(C)cc3)CC2)c2ccccc2n1	·	·	3%	18µM*	11%	?
CCn1c(/N=C/c2ccccc2O)nc2ccccc21	-1%	-4%	-1%	7%	-4%	20%
Cc1ccc(NC(=O)CSc2nc3n[nH]c(C)c3c(=N)n2-c2cccc(C)c2)cc1	-13%	0%	·	3.3µM*	·	5.8µM*
Cc1c(O)nc(SCC(=O)Nc2ccc(Cl)cc2Cl)n(-c2ccc(F)cc2)c1=O	2%	-9%	·	-4%	·	11%
S=C(NCCc1ccccc1)NC1CCC(NC(=S)NCCc2ccccc2)CC1 (stereo not drawn)	-7%	1%	7%	12%	7%	3%
O=C(NC(c1ccccc1)c1ccsc1)C1CCN(CCOc2ccc(Cl)cc2Cl)CC1 (stereo not drawn)	-95%	?	18µM*	?	16µM*	?
O=C(Nc1cccc(S(=O)(=O)N2CCCCC2)c1)C1CC(=O)N(Cc2ccccc2)C1 (stereo not drawn)	-29%	-28%	4%[9.24 µM]	-2%	3%	?
C=C(NC(=O)C(=C)NC(=O)c1csc(C2=N[C@@H]3c4csc(n4)[C@H]4NC(=O)c5csc(n5)[C@H]([C@](C)(O)[C@@H](C)O)NC(=O)[C@H]5CSC(=N5)C(=CC)NC(=O)C([C@@H](C)O)NC(=O)c5csc(n5)[C@]3(CC2)NC(=O)[C@H](C)NC(=O)C(=C)NC(=O)[C@H](C)NC(=O)C([C@@H](C)CC)NC2C=Cc3c([C@H](C)O)cc(nc3C2O)C(=O)O[C@@H]4C)n1)C(N)=O (stereo partly drawn)	·	·	·	5.1µM*	·	7.2µM*
COc1ccc(C(C)=O)cc1CSCCC(=O)O	-14%	14%	16%	-7%	3%	-11%
COC(=O)[C@@]12C[C@@H](CC(=O)NCc3cccc(C(F)(F)F)c3)C(=O)N(Cc3ccc4c(c3)OCO4)C1=CCC(C)(C)C2	·	·	13µM*	18µM*	21µM*	?
O=C(c1ccccc1)c1ccc(Oc2ccc([N+](=O)[O-])cc2[N+](=O)[O-])cc1	-12%	-26%	15µM*	?	12µM*	?
Cc1cccc(N(CC(=O)NCc2ccco2)S(=O)(=O)c2ccccc2)c1	4%	-2%	13%	-20%	9%	?
Cc1cc(F)cc(-c2cc(C(=O)NCc3ccco3)[nH]n2)c1	-7%	0%	2%	-9%	0%	8%
Cc1cccc(OCc2nn[nH]n2)c1C	3%	2%	-2%	-4%	-4%	25%
C[C@H](NC(=O)c1ccccc1)C(=O)Nc1nc(-c2ccccn2)cs1	-20%	-7%	-3%	?	-15%	26µM*
COc1ccccc1N1CCN(C(=O)C2CCN(S(=O)(=O)c3cccc4nonc34)CC2)CC1	-20%	-2%	·	?	·	?
COc1cc2cc3c(N)c(C(=O)NCc4ccco4)sc3nc2cc1OC	9%	0%	-8%	15µM*	3%[9.24 µM]	23µM*
Nc1c(Cl)ncnc1NCCc1ccc(O)cc1	-20%	-20%	?	5.8µM*	?	13µM*
CCOc1ccc(-c2cc3nc(C4CCN(C(=O)OC(C)(C)C)CC4)c(C(=O)Nc4cccc(C(F)(F)F)c4)cn3n2)cc1	-10%	-1%	·	?	·	16µM*
S=C(NCCc1ccccc1)N1CCN(Cc2ccccc2)CC1	-8%	-14%	-15%	?	-2%	29µM*
COc1cc(CN2C[C@@H](CO)O[C@@H](n3cnc4c(Nc5ccccc5)ncnc43)C2)cc(OC)c1OC	-3%	3%	29%	?	23%	?
O=C(CC1SC(N2CCOCC2)=NC1=O)Nc1cccc(C(F)(F)F)c1 (stereo not drawn)	-4%	4%	-2%	-11%	10%	2%
SMILES	HepG2 tox	TGFb inhibitor	HT1080NT lethal	DT40 TDP1 no CPT	HT1080 IDH1KD tx	DT40 TDP1 CPT
Cn1c(SCc2cccc3ccccc23)nnc1-c1ccco1	-30%	-10%	-26%	?	?	13µM*
CC(=O)Nc1ccc(S(=O)(=O)N2CCC(C(=O)N[C@@H](C)C(=O)NC3CCCC3)CC2)cc1	1%	1%	1%	7%	10%	-9%
CCOC(=O)Cn1c(-c2cccnc2Cl)nc2cc(Cl)c(Cl)cc21	-24%	-10%	-13%	-10%	-28%	-18%
CC1COc2ccccc2N1C(=O)c1ccccc1Cl (stereo not drawn)	-7%	-20%	0%	?	11%	-3%
COc1cccc(NC(=O)C(=O)NCC(c2cccnc2)N2CCN(c3ccccc3)CC2)c1 (stereo not drawn)	-22%	6%	·	18µM*	·	?
COc1ccccc1CNc1ncnc2ccc(-c3cccnc3)cc12	·	·	·	21µM*	·	?
COc1ccc(/C=C2\Oc3cc(OCC(N)=O)ccc3C2=O)cc1OC	-14%	2%	-4%	?	-8%	?
O=C(Nc1ccc(Cl)cn1)c1ccccc1[N+](=O)[O-]	7%	4%	?	?	18µM*	?
CCOc1ccc(C(NC(C)=O)c2cc(Cl)c3cccnc3c2O)cc1 (stereo not drawn)	-59%	3.2µM*	·	4µM*	·	3.2µM*
COc1ncc2ncc(=O)n(C3CC3)c2n1	·	·	·	?	·	-18%
CCc1cccc(NC(=O)c2ccc(Br)o2)c1	-16%	3%	12%	-19%	-1%	-14%
O=C(NCCc1csc(-c2cccc(F)c2)n1)c1cccs1	-32%	-6%	·	16µM*	·	?
CC#CCC(C)[C@H](O)/C=C/[C@@H]1[C@H]2C/C(=C/CCCC(=O)O)C[C@H]2C[C@H]1O (stereo partly drawn)	·	·	·	-2%	·	15%
